The values below come from PubChem BioAssay (NCI).

About 83,000 compounds went through this panel and 20% of them were active in at least one assay; those are over-represented in the sample as a whole.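 Negative percent growth values reflect cell death: -40 means 40% of the cells present at the start died, and -100 means all died.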 Active and inactive are the calls of the source. The calls were made as follows: active = growth percent below 10; inactive = the rest.

The subject of the first test is HCT-116 colon. The experiment in a line: NCI-60 one-dose screen, 48 h (100 = growth as untreated, 0 = no growth, -100 = all killed). Particulars: 10 µM unless noted.
For `N#Cc1nc(-c2ccccc2)oc1S(=O)(=O)N1CCOCC1`, the growth is 19.9% (inactive).
Same read-out and setting: for `COC(C(=O)[C@@H](O)[C@@H](C)O)[C@@H]1Cc2cc3cc(O[C@H]4C[C@@H](O[C@H]5C[C@@H](O)[C@H](O)C(C)O5)[C@H](O)C(C)O4)c(C)c(O)c3c(O)c2C(=O)[C@H]1O[C@H]1C[C@@H](O[C@H]2C[C@@H](O[C@H]3C[C@@H](O)[C@H](OC)C(C)O3)[C@@H](O)C(C)O2)[C@H](O)C(C)O1` (stereo partly specified) the value was 12.1% (inactive).
Same read-out and setting: the value for `CC1=C(C(=O)OC(C)C)C(c2ccc3c(c2)OCO3)NC(=S)N1` (stereo unspecified) was 95.6% (inactive); that for `O=C(/C=C/c1ccccc1)c1cccc(OCCCOc2cccc(C(=O)/C=C/c3ccccc3)c2)c1` was -81.3% (active).

The test system of the next test is HCC-2998 colon. The description is as above. Particulars: 10 µM unless noted.
For `C=C1C(=O)O[C@H]2[C@H]1CC/C(COC(=O)NCc1cc[nH]c1)=C\CC[C@@]1(C)O[C@@H]21`, the growth is 95% (inactive).
Same read-out and setting: for `CSc1nc2sc3c(c2c(=O)n1-c1ccc([N+](=O)[O-])cc1)CCCCC3` the value was 104% (inactive); for `O=C(Nn1c2c(sc1=NCc1ccccc1)C(=O)c1ccccc1C2=O)c1cc2ccc1CCc1ccc(cc1)CC2`, 101% (inactive).
In the case of `O=C(CN1C(=O)CCC1=O)Nc1ncc(Cc2ccc(F)cc2)s1`, the growth was 92.5% (inactive).
The same measure, in the same setting: the value for `Cc1ccc(NC(=S)NNC(=S)NNc2ccccc2)cc1C` was 123% (inactive); that for `CCN(CC)CCOc1ccc(C(=C(C)c2ccc(Cl)cc2)c2ccc(OCCN(CC)CC)cc2)cc1` was -91.2% (active).
Take `COC(=O)[C@]1(C)CCC[C@]2(C)[C@H]3C[C@H]4C(C(C)C)=C[C@]3(CC[C@H]21)[C@H]1[C@@H]4[C@@H](OCCC#N)CC[C@@H]1OCCC#N`: the growth was 65.1% (inactive).
